# Candida biofilm: kills Candida albicans biofilms. inhibition, % at 6 µM. C. albicans biofilm + clotrimazole, Alamar Blue. 85,000 compounds, 0.14% hits;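 active = inhibition above 20%; inactive = inhibition below 20%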;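 note: preformed 24 hr biofilms exposed to compound for 48 hr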
# ERb coact inh: blocks coactivator binding to human estrogen receptor beta; Q92731; TR-FRET ER-beta LBD / SRC1-Cy5 peptide binding; receptor agonist-loaded with 1 µM estradiol; inhibition, % at 25.6 µM; 86,000 compounds, 1.3% hits;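 active = compounds whose percent inhibition of the receptor-coactivator binding signal exceeds about 50% in the single-dose screen, limit read from the data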
# ERa SRC1 pot: ER-alpha (human) coactivator binding potentiation; 86,000 compounds, 1.3% hits; coactivator binding (% of control), % at 25.6 µM; TR-FRET ERalpha-LBD/SRC-Cy5 coactivator binding, 2 h; 100 = basal binding, no effect; P03372; in the data active = activity above about 200%;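 note: binding measured in presence of low estradiol as agonist stimulus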
# Target sequence (P03372 whole entry, looked up, the tested form may be a part): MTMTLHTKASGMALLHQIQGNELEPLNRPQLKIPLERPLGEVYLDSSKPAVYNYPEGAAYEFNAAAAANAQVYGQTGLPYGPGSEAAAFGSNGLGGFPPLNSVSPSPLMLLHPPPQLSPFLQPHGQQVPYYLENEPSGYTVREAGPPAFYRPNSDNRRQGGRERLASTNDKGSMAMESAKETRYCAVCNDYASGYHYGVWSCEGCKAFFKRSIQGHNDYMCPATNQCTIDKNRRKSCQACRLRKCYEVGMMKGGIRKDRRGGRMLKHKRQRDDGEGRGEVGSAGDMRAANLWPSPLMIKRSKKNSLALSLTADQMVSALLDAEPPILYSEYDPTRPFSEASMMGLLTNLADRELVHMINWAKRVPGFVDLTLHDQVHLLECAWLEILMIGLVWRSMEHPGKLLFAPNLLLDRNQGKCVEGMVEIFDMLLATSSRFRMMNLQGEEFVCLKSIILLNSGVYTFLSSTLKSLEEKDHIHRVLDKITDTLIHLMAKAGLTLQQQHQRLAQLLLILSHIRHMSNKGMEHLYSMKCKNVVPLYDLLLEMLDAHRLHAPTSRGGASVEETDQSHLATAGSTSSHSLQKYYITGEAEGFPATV
# Smad3 inh: blocks human Smad3 binding to FoxH1 peptide. inhibition, % at 25 µM. 88,000 compounds, 0.29% hits. P84022. TR-FRET Smad3/Dy647-FoxH1 peptide binding, europium anti-His;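 active = compounds that reduce the energy-transfer binding signal between the protein and its labelled peptide by more than half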
# ERa SRC1 inh: ER-alpha (human) coactivator binding inhibition. P03372. TR-FRET ER-alpha LBD / SRC-1 peptide, estradiol-bound. inhibition, % at 25.6 µM. 86,000 compounds, 1.7% hits. AID 629; in the data active = inhibition above about 50%
# Hits are given with their value; 0 = inactive; - = no result given; [ ] = dose if it differs, or a comment. Hits are enriched below; roughly 3.6% of the tested compounds scored in any of these assays.
SMILES,Candida biofilm,ERb coact inh,ERa SRC1 pot,Smad3 inh,ERa SRC1 inh
CN(C)S(=O)(=O)c1ccc2c(c1)c(=O)c(C(=O)NCCCN1CCCCCC1)cn2C,0,0,0,0,62[fluorescence artefact?]
CC(=O)O[C@H]1CC[C@@]2(C)C(=CC[C@@H]3[C@H]4CC[C@@H]([C@H](C)C(=O)O)[C@]4(C)CC[C@H]32)C1,-,-,-,52,-
CCCc1nc2oc3cc(OC)ccc3c(=O)c2c(=O)n1Cc1ccco1,0,0,0,0,0
O=C(O)[C@@H]1[C@H](C(=O)O)[C@@H](C(=O)O)C[C@H]1C(=O)O,-,-,-,0,-
O=C(C[N+]12CN3CN(CN(C3)C1)C2)c1ccc(-c2ccccc2)cc1,-,-,-,77,-
CCOC(=O)C1CCN(S(=O)(=O)Cc2ccccc2)C1=O (centres undefined),0,68[fluorescence artefact?],0,0,0
CC1(C)[C@@H](CC(=O)O)CCC[C@H]1CC(=O)O,-,-,-,0,-
C=CCn1c(=N)c(C#N)cc2c(=O)n3ccccc3nc21,0,0,0,0,0
Cc1cc(NC(=O)c2c(F)cccc2Cl)n(-c2nc3ccccc3[nH]2)n1,0,52,0,0,0
Clc1ccc2oc(-c3cccnc3)nc2c1,0,0,0,0,0
CCc1ccc(C(=O)Cn2ncc(Cl)c(Cl)c2=O)cc1,0,52,0,0,0
C[C@@]12CC[C@@H]3[C@H](CC=C4C[C@@H](O)CC[C@@]43C)[C@H]1CC[C@H]2N(CCO)CCO,-,-,-,0,-
Cc1ccc(/C=c2\sc3nc(-c4ccco4)nn3c2=O)o1,0,64[fluorescence artefact?],0,0,70
CCc1nnc(NC(=O)Cn2nc(-c3ccccc3OC)ccc2=O)s1,0,0,0,0,0
O=C(CSc1ncnc2c1oc1ccccc12)NC1CCCCC1,0,51[fluorescence artefact?],289[fluorescence artefact?],0,56[fluorescence artefact?]
CCOc1ccc(CCNC(=O)C2CCC(=O)N2C2CCCCC2)cc1OCC (centres undefined),0,0,0,0,0
O=C(Cc1cccs1)Nc1nnc(Cc2ccccc2)s1,0,91.3,0,0,96.3[fluorescence artefact?]
O=c1cc(CN2CCN(Cc3ccccc3)CC2)c2cc(Cl)ccc2o1,0,60[fluorescence artefact?],0,0,0
CC(C)c1nc2sc3c(NCc4ccco4)ncnc3c2c2c1COC(C)(C)C2,0,0,0,0,54[fluorescence artefact?]
CCOC(=O)c1cnc(Nc2nc3ccccc3o2)nc1CSc1ncccn1,0,0,212[fluorescence artefact?],0,55
O=C(Cc1cccs1)Nc1nncs1,0,56.0,0,0,0
Cc1csc(NC(=O)c2sc3nc(-c4cccs4)ccc3c2N)n1,0,53[fluorescence artefact?],0,0,85[fluorescence artefact?]
CCCc1nc2sc3c(SCC(=O)NCc4ccco4)ncnc3c2c2c1CCC2,0,0,254.9[fluorescence artefact?],0,0
CCS(=O)(=O)N1CCC(NC(=O)C2CCCCC2)CC1,0,0,0,0,0
COc1ccc(N2CSC3=C(C#N)C(c4cc(OC)ccc4OC)CC(=O)N3C2)c(OC)c1 (centres undefined),0,0,0,0,0
SMILES,Candida biofilm,ERb coact inh,ERa SRC1 pot,Smad3 inh,ERa SRC1 inh
CCCSc1nnc(NC(=O)Nc2ccccc2)s1,0,0,0,0,0
CC(=O)NC12CC3CC(C1)CC(C(=O)OCC(=O)Nc1ncc(Cl)c(C)c1Cl)(C3)C2,0,59.6,0,0,74.1[fluorescence artefact?]
COc1cc(-c2[o+]c3cc(O)cc(O)c3cc2O)cc(O)c1O,-,-,-,0,-
CCOC(=O)C1=C(N)n2c(s/c(=C\c3cccnc3)c2=O)=C(C#N)C1c1cccnc1 (centres undefined),0,0,0,0,52[fluorescence artefact?]
CCOc1ccc(/C=C2/SC(=S)N(n3c(C)ccc3C)C2=O)cc1,0,0,0,0,0
C=C(Cl)COc1ccc2c(CCC)cc(=O)oc2c1,0,0,0,0,0
C/C(N[O-])=C(\C)[N+]([O-])=[Cu].C/C(N[O-])=C(\C)[N+]([O-])=[Cu].CC(=N\[O-])/C(C)=N/[O-].CC(=N\[O-])/C(C)=N/[O-],-,-,-,0,-
O=C(O)c1cccc(-n2cccc2/C=N/O)c1,0,77[fluorescence artefact?],0,0,76[fluorescence artefact?]
O=C(CSc1nnc(-c2ccc(Cl)cc2)o1)N1CCN(c2ccccc2)CC1,0,54.0,0,0,73.2[fluorescence artefact?]
Cc1ccc(/C=c2\sc3nc(-c4ccccc4Br)nn3c2=O)o1,0,66,0,0,85[fluorescence artefact?]
CC1CCC(n2c(=S)[nH]c3ccccc3c2=O)CC1 (centres undefined),0,0,218[fluorescence artefact?],0,0
CCN1CNC(=S)N(c2cccc(C)c2C)C1,0,0,0,96,0
COc1ccc(N2CSC3=C(C#N)C(c4cccs4)CC(=O)N3C2)cc1 (centres undefined),0,0,0,0,54[fluorescence artefact?]
COC(=O)c1cc2c(C)nn(-c3ccccc3)c2s1,0,0,246.2,0,0
O=C(CCN1C(=O)c2ccccc2C1=O)Nc1ccc(F)cc1F,0,0,0,0,0
CC(C)c1nc2sc3c(NCc4ccccc4)ncnc3c2c2c1COC(C)(C)C2,0,0,366[fluorescence artefact?],0,0

# Compound activity from PubChem BioAssay.
